For assay [1], the system named is WaGa. Nature of the assay: qHTS assay to identify novel small-molecules to repurpose for Merkel cell carcinoma treatment (AID 1296009). Further: nearly all actives have a fitted effect of over 60% in size. Further: potency means the concentration at half of the fitted maximal effect. As to conditions: MCC and control cell lines, CellTiter-Glo viability, 72 h; series mostly up to 46 µM. The method, boiled down: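 Cells were treated for 72 hr at 37 degree celsius with compounds in 8- or 11-point dose response. Viability was read by CellTiter-Glo luminescence, normalized to no-cell (cytotoxicity) and DMSO controls.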
(In general: Quantitative high-throughput screening tests each substance at several concentrations.)

Assay [2] in a line: qHTS assay to identify inhibitors of the type 1 interferon - major histocompatibility complex class I in skeletal muscle: Counter screen cell viability and HiBit confirmation (AID 1347412). Further: potency means the concentration at half of the fitted maximal effect; nearly all actives have a fitted effect of over 60% in size. To be noted: iHSKM muscle cells + IFN-b, HiBiT or CellTiter-Glo, 24 h. In a few lines:
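Duplicate plates, pinned identically: one read for HiBiT-tagged endogenous HLA-B luminescence, the other for ATP-content viability via CellTiter Glo. Cells were genome-engineered human myoblasts given 4 ng/ml IFN-b; compounds 12-pt, 1:3 from 46 uM final; 24 hr exposure.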

Assay [3] deals with CASKI. Nature of the assay: Primary qHTS to identify gynecologic anti-cancer compounds using libraries of approved drugs and bioactive compounds (AID 1345084). Further: nearly all actives have a fitted effect of over 55% in size. Further: potency means the concentration at half of the fitted maximal effect. As to conditions: Gynecologic cancer cell panel viability, ATPlite luminescence, 48 h; series mostly up to 57.5 µM. The method, boiled down:
(§1)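 Five-point cytotoxicity, 48 h drug exposure at 37 C, 5% CO2, on cells seeded 16 h beforehand. ATP content read by ATPlite luminescence.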

In assay [4] the test system is HeLa. Described as above. As to conditions: Gynecologic cancer cell panel viability, ATPlite luminescence, 48 h; series mostly up to 57.5 µM. In a few lines: as §1
(ATP-based viability assays read luminescence as a measure of living cells.)

Assay [5] relates to OV90. Described as above. To be noted: Gynecologic cancer cell panel viability, ATPlite luminescence, 48 h; series mostly up to 57.5 µM. In a few lines: as §1
The subject of assay [6] is SKOV3. The description is as above. As to conditions: Gynecologic cancer cell panel viability, ATPlite luminescence, 48 h; series mostly up to 57.5 µM. The method, boiled down: as §1
Assay [7] relates to Tov-21-G. Described as above. To be noted: Gynecologic cancer cell panel viability, ATPlite luminescence, 48 h; series mostly up to 57.5 µM. In a few lines: as §1
The nature of assay [8]: Drug repurposing screens with cells derived from glioblastoma tumor samples (AID 1345199). Further: nearly all actives have a fitted effect of over 40% in size. Further: potency means the concentration at half of the fitted maximal effect. On activity, negative = cell killing: on the % scale 0 is the no-effect control and ±100 the full control effect. As to conditions: GBM patient neurospheres viability, ATP luminescence, 48 h. In a few lines: (§2)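 Four patient lines of CD133+ GBM neurospheres were screened at several concentrations; hits were retested in those lines plus three slower-growing GBM lines, using 48-hour treatment and ATP-based viability.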

The subject of assay [9] is C33A. Nature of the assay: Primary qHTS to identify gynecologic anti-cancer compounds using libraries of approved drugs and bioactive compounds (AID 1345084). Further: nearly all actives have a fitted effect of over 55% in size. Further: potency means the concentration at half of the fitted maximal effect. As to conditions: Gynecologic cancer cell panel viability, ATPlite luminescence, 48 h; series mostly up to 57.5 µM. In a few lines:
as §1

Assay [10] concerns CAOV3. The description is as above. To be noted: Gynecologic cancer cell panel viability, ATPlite luminescence, 48 h; series mostly up to 57.5 µM. The method, boiled down: as §1
In assay [11] the test system is Es-2. Described as above. To be noted: Gynecologic cancer cell panel viability, ATPlite luminescence, 48 h; series mostly up to 57.5 µM. The method, boiled down:
as §1

Assay [12] relates to Hek293T. The description is as above. To be noted: Gynecologic cancer cell panel viability, ATPlite luminescence, 48 h, control line for the selectivity index; series mostly up to 57.5 µM. In a few lines:
as §1

For assay [13], the system named is JEG-3. The description is as above. As to conditions: Gynecologic cancer cell panel viability, ATPlite luminescence, 48 h; series mostly up to 57.5 µM. In a few lines:
as §1

Assay [14] relates to PA-1. The assay is described as above. As to conditions: Gynecologic cancer cell panel viability, ATPlite luminescence, 48 h; series mostly up to 57.5 µM. In a few lines:
as §1

The subject of assay [15] is Tov112D. The description is as above. As to conditions: Gynecologic cancer cell panel viability, ATPlite luminescence, 48 h; series mostly up to 57.5 µM. The method, boiled down:
as §1

The subject of assay [16] is astro. Nature of the assay: Drug repurposing screens with cells derived from glioblastoma tumor samples (AID 1345199). Further: nearly all actives have a fitted effect of over 40% in size. Further: potency means the concentration at half of the fitted maximal effect. On activity, negative = cell killing: on the % scale 0 is the no-effect control and ±100 the full control effect. To be noted: viability, ATP luminescence, 48 h; series mostly up to 45.9 µM. In a few lines:
as §2

Assay [17] concerns the target Nuclear receptor subfamily 1 group I member 2 (Rattus norvegicus) (UniProt Q9R1A7). In words: qHTS assay for small molecule activators of the rat pregnane X receptor (rPXR) signaling pathway (AID 651751; call rule not given here; further: 0% is about no effect). As to conditions: rPXR reporter cells, luciferase (One-Glo), 24 h.
Setting [18] is: at 45.9 µM (top of the series), tumour line B.
The mark [19] stands for this setting: at 46.1 µM (top of the series), tumour line C.
Where [20] appears, read: at 45.9 µM (top of the series), tumour line D.
[21] abbreviates: at 46 µM (top of the series), tumour line A.

Values joined by “and” are separate entries in the source; they are usually repeats but may differ in a detail not shown here. Equal entries are not always repeated. Unmarked numbers belong to inactive results. Records with an inconclusive call do not appear. Active and inactive are the calls of the source. Unless noted, the call rests on the fitted dose curve; in most records, active means well fitted curve in the direction sought with a large enough effect; inconclusive means small, poorly fitted or top-dose-only effect, or another doubt; inactive means no such curve, though single readings can be large; an effect the other way counts as inactive or inconclusive.

Nuclear receptor subfamily 1 group I member 2 (Rattus norvegicus), sequence (Q9R1A7 whole entry, looked up): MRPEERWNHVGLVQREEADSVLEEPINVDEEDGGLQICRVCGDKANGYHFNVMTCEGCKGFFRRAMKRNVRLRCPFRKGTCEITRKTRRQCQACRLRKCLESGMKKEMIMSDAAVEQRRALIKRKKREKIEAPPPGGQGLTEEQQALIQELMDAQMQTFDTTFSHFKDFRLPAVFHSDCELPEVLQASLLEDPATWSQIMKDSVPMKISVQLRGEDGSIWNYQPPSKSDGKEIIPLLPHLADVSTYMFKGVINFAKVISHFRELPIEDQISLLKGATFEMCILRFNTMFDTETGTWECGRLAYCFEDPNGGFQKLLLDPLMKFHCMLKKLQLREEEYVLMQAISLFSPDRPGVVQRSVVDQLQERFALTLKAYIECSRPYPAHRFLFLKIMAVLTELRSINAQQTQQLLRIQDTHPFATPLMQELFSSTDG

For `CCN(CC)CCOc1ccc(Nc2ncc3cc(-c4c(Cl)cccc4Cl)c(=O)n(C)c3n2)cc1`, the Potency was 2.96 µM (active) in assay [1]; 557 nM (active) and 883 nM (active) in [2] (HiBiT); 12.5 µM (active) and 2.79 µM (active) in assay [2] (Viability).
In the case of `COC1=C(OC)C(=O)C(CCCCCCCCCCO)=C(C)C1=O`, the Potency entry in assay [3], in assay [4], in assay [5], in assay [6] and in assay [7] was “inactive” throughout. Also, the activity, negative = cell killing in assay [8] (setting [18]) was -9.04%; in assay [8] (setting [19]), 1.43%.
As for `C=C(c1ccc(C(=O)O)cc1)c1cc2c(cc1C)C(C)(C)CCC2(C)C`, the Potency entry in assay [9], in assay [10], in [3], in [11], in assay [4] and in [12] was “inactive” throughout. Moreover, the Potency entry in [13], in assay [5], in assay [14], in assay [6], in assay [7] and in assay [15] was “inactive” in each case.
Turning to `COc1c2occc2cc2ccc(=O)oc12`, the Potency entry in [9], in assay [3], in assay [11], in assay [4], in assay [13] and in assay [5] was “inactive” each time. The Potency result in assay [14], in assay [6], in [7], in assay [15] and in assay [16] was “inactive” throughout. For the same molecule, the activity, negative = cell killing in assay [8] (setting [18]) is -22.6%; in assay [8] (setting [20]), -10.6%; in [8] (setting [19]), -21.4%. Besides, in [17], the max response was 0.0225% and 5.31%.
For `O=C(CS(=O)Cc1ccco1)NCC=CCOc1cc(CN2CCCCC2)ccn1` (configuration not stated), the Potency entry in [1] and in assay [16] was “inactive” in each case. Besides, the results for the activity, negative = cell killing in assay [8] (setting [18]), in [8] (setting [20]) and in assay [8] (setting [19]) were -14.1%, -2.16% and -28%, respectively. The Potency in [8] (tumour line A) is 25.1 µM (active).
Turning to `CC(C)Oc1ccc2c(=O)c(-c3ccccc3)coc2c1`, the Potency is 22.4 µM (active) in assay [10]; 5.01 µM (active) in [11]; 28.2 µM (active) in assay [4]; 22.4 µM (active) in assay [5]; 20 µM (active) in assay [14]; 15.8 µM (active) in [7]. Also, in [15], the Potency is 20 µM (active).
Consider `C[C@]12CCC(=O)C=C1CC[C@@H]1[C@H]2[C@@H](O)C[C@@]2(C)[C@H]1CC[C@]2(O)C(=O)CO`, for which the Potency result in [1] and in assay [16] was “inactive” each time. The activity, negative = cell killing in assay [8] (setting [18]) is -8.77%; in assay [8] (setting [20]), -14.8%; in assay [8] (setting [21]), -3.08%; in assay [8] (setting [19]), 14.8%.
For `O=C(O)c1cc(=O)c2c(OCC(O)COc3cccc4oc(C(=O)O)cc(=O)c34)cccc2o1`, the Potency entry in assay [9], in [10], in assay [3], in assay [11], in [4] and in assay [12] was “inactive” in each case. Besides, the Potency entry in assay [5], in [14], in assay [6], in assay [7], in assay [15] and in assay [16] was “inactive” throughout. In addition, the activity, negative = cell killing in [8] (setting [18]) is -3.77%; in assay [8] (setting [20]), -23.3%; in assay [8] (setting [21]), -3.33%; in assay [8] (setting [19]), 5.01%.

The record behind these values is PubChem BioAssay (NCATS).
